Source: PubChem BioAssay (EPA / NIEHS)
Results filed as inconclusive are left out. The source made the active and inactive calls. The calls were made as follows: active = hit-call score of the fitted dose curve at least 0.9, where 1 is the maximum; inconclusive = response in the unintended direction; inactive = score below 0.9.

Molecular target: Cellular tumor antigen p53 (Homo sapiens) (UniProt P04637)
Assay: TOX21_p53_BLA_p3_ratio: Tox21 HCT-116 p53 Agonism Beta-lactamase Assay, Ratio, Phase 3 (AID 2283596)
Procedure, shortened: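 HCT116 p53-bla cells (4000/well) given compound in DMSO (217-fold dilution) after 5 h, incubated 16 h at 37C. CCF4-AM substrate 2 h at room temperature; 460/530 nm emission ratio, gain fitted against DMSO.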

Cellular tumor antigen p53 (Homo sapiens), sequence (P04637 whole entry, looked up): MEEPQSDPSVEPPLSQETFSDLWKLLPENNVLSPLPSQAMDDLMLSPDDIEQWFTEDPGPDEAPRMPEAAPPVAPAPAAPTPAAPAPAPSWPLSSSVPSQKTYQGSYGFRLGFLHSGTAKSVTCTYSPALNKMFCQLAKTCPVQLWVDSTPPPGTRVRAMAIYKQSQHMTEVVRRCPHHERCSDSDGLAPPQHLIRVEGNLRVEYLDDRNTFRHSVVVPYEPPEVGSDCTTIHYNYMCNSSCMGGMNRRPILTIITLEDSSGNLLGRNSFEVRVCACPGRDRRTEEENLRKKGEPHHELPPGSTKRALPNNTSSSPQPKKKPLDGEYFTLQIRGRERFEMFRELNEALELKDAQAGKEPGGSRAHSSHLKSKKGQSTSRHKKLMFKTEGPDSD

| Compound | AC50 | outcome |
| --- | --- | --- |
| CSc1nc2cc(Oc3cccc(Cl)c3Cl)c(Cl)cc2[nH]1 | 33.9 µM (active) | – |
| Cc1c(C)n(CCN(C)C)c2ccc(C(=O)OCCN(C)C)cc12 | – | inactive |
| C/C(=C(\CCOC(=O)c1ccccc1)SS/C(CCOC(=O)c1ccccc1)=C(/C)N(C=O)Cc1cnc(C)nc1N)N(C=O)Cc1cnc(C)nc1N | – | inactive |
| Cc1cc(N)c2ccccc2[n+]1CCCCCCCCCC[n+]1c(C)cc(N)c2ccccc21 | – | inactive |
| NC(=O)NS(=O)(=O)c1ccc(N)cc1 | – | inactive |
| C=C1CC[C@H](O)C/C1=C/C=C1\CCC[C@]2(C)[C@@H]([C@H](C)CCCC(C)(C)O)CC[C@@H]12 | 27.6 µM (active) | – |
| O=C1NCN(c2ccccc2)C12CCN(CCCC(c1ccc(F)cc1)c1ccc(F)cc1)CC2 | 42.2 µM (active) | – |
| CCC(C)(C)c1ccc(CC(C)CN2C[C@@H](C)O[C@@H](C)C2)cc1 (some centres undefined) | – | inactive |
| C=C(Nc1ccc(OCC)cc1)Nc1ccc(OCC)cc1 | – | inactive |
| Cc1ccc(O)c(O)c1 | – | inactive |
| COc1cc2c(cc1OC)C(=O)C(CC1CCN(Cc3ccccc3)CC1)C2 (centres undefined) | – | inactive |
| CC(C)(C)NCC(O)CSc1nc(-c2ccc(C(N)=O)s2)cs1 (centres undefined) | – | inactive |
| Oc1ccc(Cl)c2cccnc12 | – | inactive |
| Cc1cc2nc(N)sc2cc1C | – | inactive |
| CCOc1ccc2nc3cc(N)ccc3c(N)c2c1 | 36.4 µM (active) | – |
| Cc1cc2c(C(C)C)c(O)c(O)c(C=O)c2c(O)c1-c1c(C)cc2c(C(C)C)c(O)c(O)c(C=O)c2c1O | 29.9 µM (active) | – |
| CC[C@@H](CO)NCCN[C@@H](CC)CO | – | inactive |
| CO[Si](CCCNc1ccccc1)(OC)OC | – | inactive |
| CCCCCCCC[P+](CCCCCCCC)(CCCCCCCC)CCCCCCCC | 13.4 µM (active) | – |
| Nc1cnn([C@@H]2O[C@H](CO)[C@@H](O)[C@H]2O)c(=O)n1 | 2.28 µM (active) | – |

| Compound | AC50 | outcome |
| --- | --- | --- |
| O=C(O)c1cc(-c2ccccc2)nc2ccccc12 | – | inactive |
| CC(=O)OC(OC(C)=O)c1ccc([N+](=O)[O-])o1 | – | inactive |
| O=[N+]([O-])c1ccc(O)c2ncccc12 | – | inactive |
| COC(=O)C1=C(C)NC(C)=C(C(=O)OCCCN2CCC(c3ccccc3)(c3ccccc3)CC2)C1c1cccc([N+](=O)[O-])c1 (centres undefined) | 36.8 µM (active) | – |
| CCCOc1ccccc1-c1nc2n[nH]nc2c(=O)[nH]1 | – | inactive |
| Cn1c(O)c(N=NC(N)=S)c2ccccc21 | – | inactive |
| CCC(=O)O[C@]1(C(=O)SCF)[C@H](C)C[C@H]2[C@@H]3C[C@H](F)C4=CC(=O)C=C[C@]4(C)[C@@]3(F)[C@@H](O)C[C@@]21C | – | inactive |
| C[C@@H](NCCCc1cccc(C(F)(F)F)c1)c1cccc2ccccc12 | 40.2 µM (active) | – |
| OCCN1CCN(CCCN2c3ccccc3Sc3ccc(Cl)cc32)CC1 | – | inactive |
| CCCCCCCCCCCCCC[N+](C)(C)Cc1ccccc1 | – | inactive |
| CN1C(=O)OC(C)(C)C1=O | – | inactive |
| Cc1ccc(-n2nc(C(C)(C)C)cc2NC(=O)Nc2ccc(OCCN3CCOCC3)c3ccccc23)cc1 | – | inactive |
| CN(Cc1cc(Br)cc(Br)c1N)C1CCCCC1 | – | inactive |
| COc1c(Br)cc(Br)c(C)c1Br | – | inactive |
| Nc1nc(Cl)nc2c1ncn2[C@@H]1O[C@H](CO)[C@@H](O)[C@@H]1F | 0.117 µM (active) | – |
| NC(=O)C(=O)NN=Cc1ccc([N+](=O)[O-])o1 | – | inactive |
| CCCCN(CCCC)c1ccc(C(=O)c2ccccc2C(=O)O)c(O)c1 | 39.8 µM (active) | – |
| Nc1[nH]c(=O)ncc1F | – | inactive |
| Clc1ccc(COC(Cn2ccnc2)c2ccc(Cl)cc2Cl)c(Cl)c1 (centres undefined) | – | inactive |
